Assay outcomes as filed in PubChem.
FAS TE block – inhibitors of human fatty acid synthase thioesterase domain; P49327; recombinant FAS-TE, OMFH fluorogenic substrate, fluorescence endpoint; inhibition, % at 15 µM; 360,000 tested, 0.67% active; AID 602261;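 active = compounds whose normalised, plate-corrected inhibition of enzyme fluorescence in the single-dose primary screen is 50% or more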
H9c2 protect – myocardial damage modulation in H9c2 cells. H9c2 cardiomyocytes, H2O2 injury protection, ATPLite, 2 h. protection from H2O2 cell death, % at 20 µM. 360,000 tested, 0.63% active;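 active = compounds giving at least 50% protection of heart cells from peroxide-induced death in the single-dose screen, raw or plate-pattern-corrected value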
PLCb3 inh – PLC-beta3 (human) inhibition, primary screen; inhibition, % at 12.2 µM; 370,000 tested, 0.18% active; Purified PLC-beta3, fluorogenic substrate, fluorescence; in the data active = inhibition above about 11%
PLC-gamma1 inh – blocks human PLC-gamma1 enzyme activity | P19174 | inhibition, % at 12.2 µM | 370,000 tested, 0.84% active | purified PLC-gamma1, fluorogenic substrate, fluorescence | AID 720700; in the data active = inhibition above about 9.5%
FAS-TE inh conf – FAS thioesterase (human) inhibition, confirmation. recombinant FAS-TE, OMFH fluorogenic substrate, fluorescence. 2,300 tested, 45% active. inhibition, % at 15 µM. shares compounds with FAS TE block;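 active = compounds inhibiting the enzyme by at least 50% at 15 µM in any one of the replicates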
Of the large screens only hits and unclear results are named; the others gave an inactive call (follow-up assays come after a bar, where shown). This is a sample that favours compounds with a hit; in the whole collection about 2.2% have one here.

O=C(C1CCCCC1)N1C[C@@H](O)[C@H](n2cc(-c3ccc(F)cc3)nn2)C[C@@H]1c1ccccc1	none
CCN(CC)S(=O)(=O)c1ccc(NC(=O)CCN2C(=O)C3CC=CCC3C2=O)cc1 (stereo unspecified)	none
Cn1c(=O)c2[nH]c(COc3ccc(C(C)(C)C)cc3)nc2n(C)c1=O	FAS TE block 69 (no result: PLCb3 inh, PLC-gamma1 inh) | FAS-TE inh conf 70
Cc1cccc(OCC(=O)OC(C)C(=O)Nc2ccc(S(=O)(=O)N3CCCCC3)cc2)c1 (stereo unspecified)	none
Cc1ccc(C2NC(c3ccc(C)cc3)C([N+](=O)[O-])C(C)(C)C2[N+](=O)[O-])cc1 (stereo unspecified)	FAS TE block 60 | FAS-TE inh conf inactive
COc1ccc(C(=O)N/C(=C\c2cn(S(=O)(=O)N(C)C)c3ccccc23)C(=O)NCCCN2CCOCC2)cc1	FAS TE block 57 | FAS-TE inh conf 74
CCCCCCCCN1C(=O)[C@@H](CC(=O)N2CCN(C(=O)c3ccco3)CC2)C[C@@]2(C(=O)OC)C1=C[C@H](C1CCCC1)O[C@@H]2C	none (no result: FAS TE block, H9c2 protect)
COc1ccc(S(=O)(=O)N2CCCCCC2)cc1NC(=O)Cc1cc(OC)c(OC)c(OC)c1	none
O=C(Nc1cccc(F)c1)OCCCN1CCC2(CCC(c3ccccc3)CC2)C1 (stereo unspecified)	none (no result: FAS TE block, H9c2 protect)
CCOC(=O)C1=C(C)OC(N)=C(C#N)C1c1ccsc1 (stereo unspecified)	none (no result: PLCb3 inh, PLC-gamma1 inh)
C=CCNc1oc(C2CCCC2)nc1C#N	none
O=C(COC(=O)c1cc([N+](=O)[O-])ccc1N1CCOCC1)Nc1ncc(Cl)cc1Cl	FAS TE block 54 | FAS-TE inh conf 71
O=C(CSc1nc2ccccc2c(=O)n1-c1ccc(F)c(Cl)c1)Nc1cccc(S(=O)(=O)N2CCOCC2)c1	FAS TE block 78 | FAS-TE inh conf inactive
CCc1ccc(S(=O)(=O)c2nnn3c2nc(N2CCOCC2)c2ccccc23)cc1	FAS TE block 60 | FAS-TE inh conf 36
COc1ccccc1N(CC(=O)NCc1ccccc1)S(=O)(=O)c1cccs1	none
COc1ccc(C(=O)NC(=S)Nc2ccc(Cl)c(C(=O)O)c2)cc1	none
CN1C(=O)c2cc(NS(=O)(=O)c3cccc(F)c3)ccc2OC[C@@H]2O[C@H](CC(=O)O)CC[C@H]21	none (no result: FAS TE block, H9c2 protect)
O=C(NC(Nc1ncc(S(=O)(=O)c2ccc([N+](=O)[O-])cc2)s1)(C(F)(F)F)C(F)(F)F)c1ccc(Cl)cc1	FAS TE block 61 | FAS-TE inh conf 44
O=C(COC(=O)c1cc([N+](=O)[O-])ccc1N1CCOCC1)Nc1c(Cl)cccc1C(F)(F)F	FAS TE block 65 | FAS-TE inh conf 62
COc1ccc2c(c1)OC[C@H]1[C@H]2N2C(=O)CN(Cc3ccc(F)cc3)C(=O)[C@@]2(C)[C@H]1c1ccccc1	FAS TE block 61 | FAS-TE inh conf inactive
Cc1cccc(OCCC(=O)OCC(=O)N2c3ccccc3NC(=O)C2(C)C)c1	none
C=C[C@@H]1c2cc(C)ccc2N(S(=O)(=O)c2ccc(C)cc2)[C@H](c2ccc(OC(C)=O)cc2)C1(C#N)C#N	FAS TE block 52 | FAS-TE inh conf inactive
COc1ccc2c(c1)OC[C@H]1[C@H]2N2C(=O)CN(Cc3ccc(C)cc3)C(=O)[C@@]2(C)[C@H]1c1ccccc1	FAS TE block 62 | FAS-TE inh conf inactive
Cc1ccc(S(=O)(=O)Nc2cccc(-c3ccc4nncn4n3)c2)cc1	FAS TE block 54 | FAS-TE inh conf 51
COCCOc1ccc(C(F)(F)F)cc1NC(=O)Cc1ccc(S(=O)(=O)N2CCOCC2)s1	FAS TE block 65 | FAS-TE inh conf 69
O=[N+]([O-])c1ccc(NC(=S)NCCc2ccccc2)cc1	FAS TE block 53 | FAS-TE inh conf 38
COC(=O)c1cc2c(c3c4cc(C)ccc4n(S(=O)(=O)c4ccc(C)cc4)c13)C(=O)N(Cc1ccccc1)C2	none (no result: FAS TE block, H9c2 protect)
COc1ccc(N2CCN(C(=O)C3CCCN(c4ncnc5c4nc4n5CCCCC4)C3)CC2)cc1 (stereo unspecified)	none
O=C(COC(=O)C1CCCCC1)Nc1cc([N+](=O)[O-])ccc1F	FAS TE block 63 | FAS-TE inh conf 69
COC(=O)c1cc(C(=O)OCC(=O)NC2CCCCCCC2)cc([N+](=O)[O-])c1	FAS TE block 70 | FAS-TE inh conf 37
O=C(Nc1ncn[nH]1)c1ccc(Cl)c(Cl)c1	none
O=C(NNc1ccc([N+](=O)[O-])cc1)C1C2CCCCC21 (stereo unspecified)	none
N#Cc1ccc(Sc2nc3ccccc3[nH]2)cc1C#N	FAS TE block 74 | FAS-TE inh conf 85
Cc1ccc(S(=O)(=O)c2nnn3c2nc(N2CCN(c4ccccn4)CC2)c2ccccc23)cc1C	FAS TE block 53 | FAS-TE inh conf inactive
O=C(CCc1c[nH]c2ccccc12)Nc1ccc(Nc2cccnc2)cc1	none (no result: FAS TE block, H9c2 protect)
O=C(COc1ccc([N+](=O)[O-])cc1)NCCC1=CCCCC1	FAS TE block 63 | FAS-TE inh conf 64
CN(Cc1ccc(C(C)(C)C)cc1)C(=O)Cc1ccc(S(=O)(=O)N2CCOCC2)s1	FAS TE block 85 | FAS-TE inh conf 89
Cc1ccc(F)c(C(=O)N2CCCC(C)(C(=O)NS(=O)(=O)C3CC3)C2)c1F (stereo unspecified)	none (no result: PLCb3 inh, PLC-gamma1 inh)
COc1ccc(Cn2nnnc2C(c2ccccc2)N2CCN(C3CCCC3)CC2)cc1 (stereo unspecified)	none
COc1ccc(-n2c(C)c(C(C)=O)c3cc(OC(C)=O)ccc32)cc1	H9c2 protect 53.3
CCCCCCCCCCCCN1[C@@H](CC(=O)O)c2cc(F)ccc2S1(=O)=O	FAS TE block 59 | FAS-TE inh conf 75
CCc1c(-c2cccc(F)c2)ncn1CCc1ccccc1OC	none (no result: FAS TE block, H9c2 protect)
O=[N+]([O-])c1ccc(NC(=S)NCCc2ccc(Cl)cc2)cc1	FAS TE block 51 | FAS-TE inh conf inactive
CCN(CC)CCn1c(NC(=O)c2ccccc2O)nc2ccccc21	none
COc1ccc2c(c1)C(=O)N1[C@H]3c4cc(Br)ccc4OC[C@@H]3[C@H](c3ccccc3)[C@]1(C)C(=O)N2	FAS TE block 78 (no result: PLCb3 inh, PLC-gamma1 inh) | FAS-TE inh conf 41
COC(=O)c1ccc(COc2ncnc3ccccc23)o1	none
O=C(CCNC(=O)c1ccc([N+](=O)[O-])cc1)NCCc1ccccc1	FAS TE block 60 | FAS-TE inh conf 46
COC(=O)c1cccc(S(=O)(=O)N(Cc2ccco2)Cc2cc3cc(OC)ccc3[nH]c2=O)c1	H9c2 protect 78.5
CC(OC(=O)c1ccc(Cl)c([N+](=O)[O-])c1)C(=O)N1CCN(Cc2ccccc2)CC1 (stereo unspecified)	FAS TE block 73 | FAS-TE inh conf 54
CCc1ccc([C@H]2[C@@H]3C(=O)C[C@@H]4C(=O)N(Cc5ccccc5)C(=O)[C@@H]4[C@@H]3CN2S(=O)(=O)c2ccc(C)cc2)cc1	FAS TE block 59 | FAS-TE inh conf inactive
Cc1cc(Br)cn2c(Cc3cccc(Cl)c3)c(C3CCCCC3)nc12	none (no result: FAS TE block, H9c2 protect)
